The structures appear in SMILES notation. This is part of a sample that, as a whole, favours compounds with a hit. Of some 83,000 tested, about 20% had one in any assay.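 Note: values are percent growth. 100 is the growth of untreated cells, values between 100 and 0 indicate rising inhibition; between -100 and 0 indicates cell death.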 Unmarked numbers belong to inactive results. The source made the active and inactive calls. Rule for the calls: active = growth percent below 10; inactive = the rest.

This experiment relates to HL-60(TB) leukemia. Nature of the experiment: NCI-60 one-dose screen, 48 h (100 = growth as untreated, 0 = no growth, -100 = all killed). The conditions noted are these: 10 µM unless noted.
`NC(=O)c1cccc(-c2ccccc2N2CCCCC2)c1`: the growth is 95.3%.
For `O=C(Cc1ccc(-c2ccc(OCCN3CCOCC3)cc2)cn1)NCc1ccccc1`, the growth is -31.2% (active).
With `Nc1nc(Nc2ccccc2SSc2ccccc2Nc2nc(N)nc(C(Cl)(Cl)Cl)n2)nc(C(Cl)(Cl)Cl)n1`, the growth was 11.5%.
For `Clc1ccc(/C=C/c2cc(N3CCOCC3)c3cc(Cl)c(Cl)cc3n2)cc1`, the growth was -16.3% (active).
Consider `CCCCCCCCCC1=NC(C)(C)CN1C(C)(C)CO`, for which the growth was -20.8% (active).
In the case of `CC1=CC(C)(C)Nc2ccc(Cc3ccc4c(c3)C(C)=CC(C)(C)N4)cc21`, the growth is 122%.
As to `O=C(Nc1nc(-c2ccc(Cl)cc2)cs1)c1cc(-c2ccc(Br)cc2)nc2ccc(Cl)cc12`, the growth is -24.7% (active).
Regarding `CN=S(=O)(NC(=O)c1ccc(Cl)cc1Cl)c1ccc(Br)s1` (centres undefined), the growth was 108%.
On to `CC(C)c1ccc(-c2cnc3nonc3n2)cc1`, for which the growth was -18.3% (active).
In the case of `Cn1cc(-c2noc(-c3cn(C)c4ncc(F)cc34)n2)c2cc(Br)ccc21` it was 93.8%; in that of `CCOc1ccccc1/C=N\Nc1ccc(S(=O)(=O)c2ccc(N/N=C/c3ccccc3OCC)cc2)cc1`, 102%.
The same measure for `Nc1ccn(C2OC(CO)C(O)C2F)c(=O)n1` (centres undefined): 105%; for `C[C@]12CC[C@@H]3c4cc(OC(F)F)c(O)cc4CC[C@H]3[C@@H]1CC[C@@H]2OS(N)(=O)=O`: 7.66% (active); for `C=C1C(=O)O[C@H]2[C@H]1CC/C(COC(=O)n1ccnc1)=C\CC[C@@]1(C)O[C@@H]21`: 64.3%.
